# In PubChem BioAssay (NCI):
# Where “and” joins values, the source holds several entries; their conditions need not be identical. Equal values may be shown once. This is part of a sample that, as a whole, favours compounds with a hit. Of some 83,000 tested, about 20% had one in any assay.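 Interpretation: 100, growth as untreated; towards 0, rising growth inhibition; 0, no net growth; 0 to -100, cell death. Compounds scoring below 10 were considered active.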 Unmarked numbers belong to inactive results. Calls of active or inactive are those of the source.
# What was measured:
# Assay in all cases: NCI-60 one-dose screen, 48 h (100 = growth as untreated, 0 = no growth, -100 = all killed)
# Conditions in all cases: 10 µM unless noted
# SK-MEL-2 melanoma = system: SK-MEL-2 melanoma
# EKVX NSCLC = system: EKVX NSCLC
# SN12C renal = system: SN12C renal
# UO-31 renal = system: UO-31 renal
# TK-10 renal = system: TK-10 renal
# ACHN renal = system: ACHN renal
# CAKI-1 renal = system: CAKI-1 renal
# A498 renal = system: A498 renal
# CCRF-CEM leukemia = system: CCRF-CEM leukemia
# MOLT-4 leukemia = system: MOLT-4 leukemia
# SR leukemia = system: SR leukemia
# RPMI-8226 leukemia = system: RPMI-8226 leukemia
# OVCAR-8 ovarian = system: OVCAR-8 ovarian
# OVCAR-5 ovarian = system: OVCAR-5 ovarian
# OVCAR-4 ovarian = system: OVCAR-4 ovarian
# SK-OV-3 ovarian = system: SK-OV-3 ovarian
# IGROV1 ovarian = system: IGROV1 ovarian
# OVCAR-3 ovarian = system: OVCAR-3 ovarian
# HS 578T breast = system: HS 578T breast
# NCI/ADR-RES ovarian = system: NCI/ADR-RES ovarian
Compound,growth (SK-MEL-2 melanoma),growth (EKVX NSCLC),growth (SN12C renal),growth (UO-31 renal),growth (TK-10 renal),growth (ACHN renal),growth (CAKI-1 renal),growth (A498 renal),growth (CCRF-CEM leukemia),growth (MOLT-4 leukemia),growth (SR leukemia),growth (RPMI-8226 leukemia),growth (OVCAR-8 ovarian),growth (OVCAR-5 ovarian),growth (OVCAR-4 ovarian),growth (SK-OV-3 ovarian),growth (IGROV1 ovarian),growth (OVCAR-3 ovarian),growth (HS 578T breast),growth (NCI/ADR-RES ovarian)
Cc1ccc(-c2nc3nc(-c4ccc(F)cc4)nc(N4CCCNCC4)c3o2)cc1,-61.2% (active),-75.6% (active),-91.2% (active),-88.5% (active),-93.8% (active),-99.3% (active),-95.4% (active),77.5%,-77.7% (active),-61.1% (active),-37.3% (active),-62.4% (active),-74.8% (active),-97.3% (active),-89% (active),-88.8% (active),-88.3% (active),-96% (active),-75.9% (active),-77.7% (active)
COc1ccc2nc3cc(Cl)ccc3c(NCCCNCCC(C)O)c2c1 (stereo not given),-48.2% (active),-7.41% (active),-25.9% (active),-28.1% (active),8.67% (active),-1.05% (active),-3.91% (active),-79% (active),-24% (active),-18.1% (active),-37.3% (active),-19.8% (active),0.828% (active),-18.8% (active),-28.9% (active),3.74% (active),-10.7% (active),-38.2% (active),0.958% (active),43.7%
COc1c(F)cc(-n2c(C(=O)N3CC(F)C3)cc3cccnc32)cc1F,108%,103%,97.6%,74.2%,99%,93.2%,86.3%,107%,99.1%,97.8%,97.1%,95.1%,102%,100%,97.1%,111%,94.4%,101%,105%,90.7%
N#C/C(=C\c1ccccc1Cl)c1cc2ccccc2[nH]1,114%,77.1%,92.4%,69.7%,130%,84.7%,73.1%,98.6%,-4.12% (active),77.1%,60%,77.1%,96.4%,95.8%,96.4%,76.3%,84.7%,101%,92.9%,95.5%
O=C(CCCCCCCCC(=O)N/N=C\c1ccccc1O)N/N=C\c1ccccc1O,32%,26.3%,21.6%,13.2%,46.4%,14.7%,9.16% (active),46.5%,10.8%,15%,13.5%,32.8%,25.5%,67.5%,15.9%,36.9%,29.6%,39.8%,46.8%,14.1%
CN1CCN(Cc2ccc(NC(=O)c3nc4ccc5[nH]ncc5c4c4c3CCCC4)cc2C(F)(F)F)CC1,-63.5% (active),37.2%,-88.7% (active),-85.9% (active),-86.7% (active),-79.4% (active),-46.6% (active),92.9%,-11.1% (active),-27% (active),-49.8% (active),-36.2% (active),-73.8% (active),37.1%,-39.7% (active),37%,-65.5% (active),-80.3% (active),-35.4% (active),-35.3% (active)
Fc1ccccc1-c1cnn2cc(-c3ccccc3)cnc12,107%,103%,92.1%,85.6%,104%,101%,88.8%,87.8%,93.3%,98.1%,81.8%,98%,94.1%,109%,98.5%,98%,88%,109%,93%,95%
CC1(Cc2ccccc2)CC2=C(C(=O)O1)C(c1ccccc1)NC(=O)N2 (stereo not given),107%,98.7%,104%,79.9%,108%,101%,95%,117%,91.1%,46.5%,76.6%,94%,104%,81.2%,108%,98.8%,118%,109%,109%,106%
COc1ccc(Oc2nc(Nc3ccc(N4CCOCC4)cc3)ncc2NC(=O)c2cc(OC)cc(OC)c2)cc1,95.4%,94.8%,89%,55.5%,103%,86.1%,100%,8.34% (active),70%,53.3%,34.7%,53.2%,92.1%,123%,81.3%,102%,83.8%,83.5%,76.7%,81.6%
N#Cc1ccccc1-c1ccc(Cn2c(-c3cscn3)nc3c(Cl)cccc32)cc1,75.9%,76.9%,91.2%,46%,81.4%,80.8%,70.9%,74.8%,65.8%,48.2%,55.2%,48.3%,78.2%,86.8%,62%,82.6%,89.1%,63.3%,85.5%,73.3%
N#CC1C(=O)c2ccccc2C1c1ccccc1 (stereo not given),103%,103%,101% and 98.5%,74% and 84.6%,109% and 106%,108% and 103%,92.2% and 93.6%,128% and 99.1%,98.2% and 94.2%,80.4% and 83.3%,85.1% and 106%,111% and 102%,96.9% and 97.3%,110% and 104%,99.5% and 99.2%,105% and 114%,100% and 110%,84.9% and 107%,116% and 105%,108% and 107%
CN1C(=O)N(C)C2(c3ccccc3)N(CC(=O)Nc3ccccc3O)C(=O)NC12c1ccccc1 (stereo not given),111%,102%,103%,74.6%,93.9%,102%,74.1%,121%,111%,102%,112%,106%,102%,104%,99.3%,100%,101%,103%,105%,99.8%
Cc1nc2sc(C(=O)Nc3cccc4ncccc34)c(N)c2cc1C(C)O (stereo not given),35.3%,88.4%,91.8%,81.5%,103%,93.4%,89.7%,48.1%,54.4%,64%,22.4%,75.8%,86.6%,96.5%,91.3%,69.9%,74.4%,54.6%,63.6%,88%
C=C(CNCCc1ccc(O)cc1)[C@@H]1CC[C@]2(CO)CC[C@]3(C)[C@H](CC[C@@H]4[C@@]5(C)CCC(NCCc6ccc(O)cc6)C(C)(C)[C@@H]5CC[C@]43C)[C@@H]12 (stereo not given in full),-84.2% (active),-85.7% (active),-85.1% (active),-93.7% (active),-92.6% (active),-98.9% (active),-57.7% (active),-96.6% (active),-43.1% (active),-49.1% (active),-58.5% (active),-51.7% (active),-78.1% (active),-86.3% (active),-81.7% (active),-97.4% (active),-78.4% (active),-94.2% (active),-38.9% (active),-54.5% (active)
